Each structure is given as a SMILES string. Unmarked numbers belong to inactive results.

The assay deals with Vero E6 infected with SARS-CoV-2. In words: inhibition of SARS-CoV-2 cytopathic effect; higher = more antiviral protection, active = above 15. The conditions noted are these: 48 h.

As for `NC(=O)N/N=C/c1ccc(Oc2ccc(F)cc2)cc1`, the “inhibition of SARS-CoV-2 cytopathic effect” value (“inhibition” below) reads like this: (1 nM) -1.46%; (8.33 nM) -1.91%; (100 nM) -0.81%; (833.33 nM) 1.11%; (10000 nM) 3.26%.
On to `NCCCNCCCCNCCCN` [spermine], for which the “inhibition” value by setting is: (1 nM) 1.74%; (8.33 nM) -5.72%; (100 nM) -0.71%; (833.33 nM) -2%; (10000 nM) 2.37%.
For `N#Cc1ccc(N2N=C3c4ccc(C(=O)O)cc4CC[C@@H]3[C@@H]2C2CCCC2)cc1Cl` the same measures were 7.07%, 18% (active), 18.3% (active), 4.59% and 10.2%.
In the case of `COc1cc2c(c(OC)c1OC)-c1c(cc3c(c1OC)OCO3)CC(C)C(C)C2` (stereo not given) [schisandrin-B], the “inhibition” value is -1.41% (1 nM); -0.34% (8.33 nM); -0.03% (100 nM); -1.73% (833.33 nM); -1.42% (10000 nM).
For `O=P1(NCCCl)OCCCN1CCCl` (stereo not given) [ifosfamide] the same measures were 0.24%, -2.31%, 0.48%, 0.22% and -0.05%.
In the case of `O=C(N/N=C/c1ccc(O)c(O)c1)c1cc2ccccc2cc1O` [dynasore], the “inhibition” value is, setting by setting: (1 nM) -1.99%; (8.33 nM) 1.05%; (100 nM) -1.82%; (833.33 nM) -0.26%; (10000 nM) 0.04%.
With `CN1[C@@H]2CC[C@H]1C[C@@H](OC(=O)c1c[nH]c3ccccc13)C2` [tropisetron], the “inhibition” value was -1.26% (1 nM); -1.1% (8.33 nM); 1.21% (100 nM); 1.27% (833.33 nM); -1.17% (10000 nM).
